Bioassay records (PubChem)
Shown is part of a subset that was picked to be rich in hits.
HTT promoter inh: inhibitors of huntingtin promoter activity | HEK293 HTT promoter firefly luciferase reporter, 24 h | Potency, µM (doses to about 57.5 µM), for the others: at the top dose activity change, negative = inhibition, usual class: inhibitors | hit rate 0.93% among 48,000 | AID 1508623; note: potency is the fitted concentration of half-maximal effect; nearly all actives have a fitted effect of over 50% in size
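Quantitative HTS used concentration series of up to 57.5 uM final on HEK293 luciferase reporter cells, 24 h at 37 degrees C. Readout was Dual-Glo firefly luminescence.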
B2AR arrestin ag: agonists recruiting beta-arrestin to human beta2-adrenergic receptor. P07550. HTLA Tango cells, beta-arrestin recruitment, luciferase luminescence, 18 h. Potency, µM (doses to about 46.1 µM), hits mostly activators. 44,000 tested, under 10 active;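 note: potency is the fitted concentration of half-maximal effect; 0% = DMSO and full agonism = EC100 isoproterenol or metaproterenol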
Target sequence (P07550 whole entry, looked up): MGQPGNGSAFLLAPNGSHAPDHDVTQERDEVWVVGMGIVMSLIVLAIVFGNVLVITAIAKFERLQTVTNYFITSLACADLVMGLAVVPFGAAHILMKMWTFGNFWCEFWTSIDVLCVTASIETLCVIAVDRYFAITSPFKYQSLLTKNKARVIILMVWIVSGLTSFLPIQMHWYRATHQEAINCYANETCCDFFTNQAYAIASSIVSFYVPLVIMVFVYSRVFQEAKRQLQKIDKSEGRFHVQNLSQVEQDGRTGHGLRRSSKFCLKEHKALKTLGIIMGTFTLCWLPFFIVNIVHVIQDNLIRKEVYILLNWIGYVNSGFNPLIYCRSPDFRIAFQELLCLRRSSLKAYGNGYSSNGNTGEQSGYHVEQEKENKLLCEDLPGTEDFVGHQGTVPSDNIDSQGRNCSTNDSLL
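First, Tango cells carrying beta2-AR and beta-arrestin fusions received compound up to 46 microM. After 18 hr at 37 degrees C, luciferase substrate was added for 15 minutes, then luminescence gave %Activity for curve fitting.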
TSG101-PTAP inh: inhibitors of HIV-1 PTAP binding to human TSG101, validation | Potency, µM (top dose mostly 115 µM), hits mostly inhibitors | Fluorescence polarization, FITC-PTAP peptide/Tsg101, 20 min | 44,000 tested, under 10 active | Q99816; note: potency is the fitted concentration of half-maximal effect; 0% is about no effect
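Fluorescence polarization binding of Tsg101 binding domain (10 uM final) to FITC-labeled PTAP-motif peptide (50 nM final) in HEPES pH 7.5/NaCl/Tween 20/EDTA/TCEP buffer; 20 min at r.t. Actives by curve class, <25 µM, efficacy <60% inhibition.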
NTMT1 inh: blocks human N-terminal methyltransferase 1 activity | Potency, µM (titrated, usually from 114 µM), for the others: at the top dose activity change, negative = inhibition, hits mostly inhibitors | NTMT1 MTase-Glo SAH luminescence, purified enzyme | Q9BV86 | hit rate 2.5% among 59,000;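 note: potency is the fitted concentration of half-maximal effect; plate controls were DMSO vehicle for no effect and no enzyme for full effect; nearly all actives have a fitted effect of over 65% in size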
Target sequence (Q9BV86 whole entry, looked up): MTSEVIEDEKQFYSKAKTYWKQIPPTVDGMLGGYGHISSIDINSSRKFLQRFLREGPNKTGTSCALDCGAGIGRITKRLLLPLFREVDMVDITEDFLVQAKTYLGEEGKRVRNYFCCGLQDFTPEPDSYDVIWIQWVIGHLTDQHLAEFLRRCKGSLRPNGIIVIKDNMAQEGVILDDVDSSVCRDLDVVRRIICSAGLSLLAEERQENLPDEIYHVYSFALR
GALK inh: inhibitors of human galactokinase (GALK); recombinant GALK, Kinase-Glo ATP luminescence, 1 h; P51570; Potency, µM (series often up to 57.5 µM), without a hit: at the top dose activity, negative = inhibition, actives largely listed as inhibitors; 44,000 tested, under 10 active;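 note: plate controls were full GALK reaction for no effect and reaction lacking GALK for full effect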
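Compounds were pinned into ATP buffer, then GALK-galactose mix was added (final 5 nM enzyme, 35 uM ATP, 100 uM galactose, pH 8.0). After 1 h at room temperature, Kinase-Glo Plus was added and luminescence read.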
HTT-AS act: activators of huntingtin-antisense promoter activity; HEK293 HTT-AS promoter firefly luciferase reporter, 24 h; response scale: percent change from vehicle, -100% = no light; Potency, µM (top dose mostly 57.5 µM), for inactives: at the highest dose activity change, positive = activation, hits mostly activators; hit rate 0.24% among 48,000; note: potency is the fitted concentration of half-maximal effect; nearly all actives have a fitted effect of over 55% in size
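Luminescence was read after Dual-Glo reagent and a 10 min room-temperature incubation. Values were normalized to vehicle (0% activity) and zero RLU (-100% activity). Reporter HEK293 cells had been exposed to compounds (up to 57.5 uM final) for 24 h.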
Numbers without * were called inactive; i = inactive; ? = inconclusive; . = no result shown; ! = a repeat was not active; [ ] = dose if it differs, or a comment. Calls come from the whole dose curve; as a rule, active = well fitted curve in the direction sought with a large enough effect; inconclusive = small, poorly fitted or top-dose-only effect, or another doubt; inactive = no such curve, though single readings can be large; an effect the other way counts as inactive or inconclusive.

SMILES | HTT promoter inh | B2AR arrestin ag | TSG101-PTAP inh | NTMT1 inh | GALK inh | HTT-AS act
CCOc1ccc(CCNC(=O)CCc2c(C)nc3c(c(C)nn3-c3ccccc3)c2C)cc1OCC | -22% | i | i | 89µM* | 8% | -36%
CCC(Cc1ccccc1)NC(=O)c1ccc2nc(N3CCC(C)CC3)sc2c1 (stereo not given) | 1.3µM* | i | i | 4% | 7% | -71%
CCCCc1ccc(NC(=O)c2ccc3c(c2)CCN3S(=O)(=O)CC)cc1 | 22µM* | i | i | -17% | 2% | -47%
Nc1nc(Nc2ccc3c(c2)CC[C@@H](N2CCCC2)CC3)nn1-c1cc2c(nn1)-c1ccccc1CCC2 | . | . | . | 35µM* | . | .
Cc1cccc(CNc2ncnc3ccc(-c4ccoc4)cc23)c1 | . | . | . | 8% | . | .
CC(=O)c1ccc(N2CCN(S(=O)(=O)c3ccc4c(c3)CCCN4C(C)=O)CC2)cc1 | . | . | . | -4% | . | .
C/C(=N\NC(=O)c1cccc(S(=O)(=O)N2CCOCC2)c1)c1cc(Cl)ccc1O | . | . | . | 14% | . | .
C[n+]1cc(NC(=O)c2cccc(C(=O)Nc3cc4ccccc4[n+](C)c3)n2)cc2ccccc21 | . | . | . | 50µM* | . | .
Cc1ccc2nc(-c3cc(NC(=O)COc4ccc(C)c(C)c4)ccc3Cl)oc2c1 | 7% | i | i | -1% | 0% | 2.5µM*
C=CC(=O)N[C@H]1CCOC[C@H]1Nc1ncc2cc(-c3c(Cl)c(OC)cc(OC)c3Cl)ccc2n1 | . | . | . | 9% | . | .
COc1cc(O)c(C(CC(=O)N2CCC[C@H](C)C2)c2ccc3c(c2)OCO3)c(OC)c1 (stereo not given in full) | . | . | . | 3%[228 µM] | . | .
CCN(CC)CCOc1ccc(Cc2ccccc2)cc1 | -3% | . | . | 32µM*! | . | 5%
Cc1ccc(-c2nc3ccccn3c2Nc2ccc3c(c2)OCCO3)o1 | -11% | i | i | 16µM* | 0% | 5%
COC(=O)c1c(NC(=O)CCCOc2cccc(C)c2)sc2c1CCC2 | -15% | i | i | -10% | -17% | 2%
Cc1ccc(NC(=O)CN2C(=O)N/C(=C\c3cccn3-c3cccc(-c4nn[nH]n4)c3)C2=O)cc1 | . | . | . | -1% | . | .
Clc1ccc(Nc2nc(-c3ccccc3)c3ccccc3n2)c(Cl)c1 | -7%[11.5 µM] | i | i | 8% | -1% | 6%
CCc1ccc(-c2nc(CSCC(=O)NCCc3ccccc3)c(C)o2)cc1 | . | . | . | -1%[57.5 µM] | . | .
CC(=O)c1cccc(NC(=O)c2noc3c2CSc2ccccc2-3)c1 | 52% | i | i | 3% | 2% | 1.4µM*
COc1cc(OC)c(/C=C/S(=O)(=O)Cc2ccc(OC)c(OP(=O)(O)O)c2)c(OC)c1 | . | . | . | 5% | . | .
COc1ccc(N2C(=O)N(c3c(C)cccc3Cl)Cc3cnc(Nc4ccc(C5CCN(C)CC5)cc4OC)nc32)nc1 | . | . | . | -2% | . | .
O=C1CCC(c2ccccc2)(C2CCN(Cc3ccc(I)cc3)CC2)C(=O)N1 (stereo not given) | . | . | . | -20%[57.5 µM] | . | .
O=[S+]([O-])(Nc1ccc(C2CCNCC2)cc1)c1ccc(NCc2ccc(Br)cc2O)cc1 | . | . | . | 50µM* | . | .
Cc1cc(=O)n(CC(=O)N2CCN(c3ccccc3F)CC2)c2c1c(C)nn2C | 20µM* | i | i | -4% | 2% | -54%
O=C(Nc1ccc(S(=O)(=O)Nc2nccs2)cc1)C1CCC2(CC1)CC2 | . | . | . | 5% | . | .
Cc1ccc(-c2cc(C(=O)NCCc3ccccc3)c3ccccc3n2)cc1C | 2% | i | i | -7% | -5% | 35%
SMILES | HTT promoter inh | B2AR arrestin ag | TSG101-PTAP inh | NTMT1 inh | GALK inh | HTT-AS act
Cc1ncc(CCCN(C)C)cc1Nc1ncc2c(n1)-c1ccc(C(F)(F)F)cc1NC(=S)C2 | . | . | . | 32µM* | . | .
COc1nc2sc(C(=O)NC3CC3)c(N)c2c(C)c1Cl | . | . | . | 21%[57.5 µM] | . | .
CN1CCN(C(=O)[C@H](Cc2ccc(O[S+](=O)([O-])c3cccc4cnccc34)cc2)N[S+](=O)([O-])c2cccc3cnccc23)CC1 | . | . | . | -1% | . | .
CC(C)(C)C(=O)N1N=CC[C@H]1c1ccccc1 | . | . | . | 10% | . | .
Cc1cc(C)c(NC(=O)CSc2nccn2Cc2ccco2)c(C)c1 | 44% | i | i | 5% | 2% | 5µM*
Cc1ccc(S(=O)(=O)c2cnc(SCC(=O)Nc3ccccc3C(F)(F)F)[nH]c2=O)cc1C | -9% | i | i | 89µM* | 4% | -9%
N#Cc1cccc(CN2CCC(N(Cc3cccnc3)C(=O)Nc3ccccc3-c3ccccc3)CC2)c1 | . | . | . | -14% | . | .
O=C(NC1CCCc2c1cnn2CCO)c1ccccn1 (stereo not given) | . | . | . | 12% | . | .
COc1ccc(-n2c(SCC(=O)NCc3ccc(C)cc3)nc3n[nH]c(C)c3c2=N)cc1 | -5% | i | i | 2% | 2% | -22%
CCC(c1ccc(O)cc1)C(CC)c1ccc(O)cc1 (stereo not given) | ? | . | . | ? | . | -33%
O=C(Cc1ccccc1)Nc1sc2c(c1C(=O)Nc1ccccc1Cl)CCCC2 | 5% | i | i | 89µM* | -2% | -15%
Cc1ccc(Cl)cc1Nc1nn2c(=O)c3ccc(C(=O)NCc4cccs4)cc3nc2s1 | ? | i | i | 79µM* | 0% | -42%
CN(C)c1cc(NC(=O)CNC(C)(C)C)c(O)c2c1C[C@H]1C[C@H]3[C@H](N(C)C)C(=O)C(C(N)=O)=C(O)[C@]3(O)C(=O)C1=C2O | . | . | . | 40µM* | . | .
O=C(Nc1cccc(Cl)c1)C(Cc1ccccc1)n1cccc1 (stereo not given) | -20% | i | i | 7% | -3% | -26%
C=Cc1c(C)c2cc3[nH]c(cc4nc(cc5nc(cc1[nH]2)C(C)=C5CCC(=O)O)C(CCC(=O)O)=C4C)c(C)c3C=C | 1% | . | . | 25µM* | . | -7%
Cc1ccc(Nc2c(-c3ccc(N(C)C)cc3)nc3ccccn23)cc1 | 72% | i | i | ? | 3% | 2µM*
Cc1cccc(Cn2c(-c3ccccc3)nc3ccccc32)c1 | 2% | i | i | -2% | 6% | -23%
CC1=C(C(=O)OC2CCCCCC2)C(c2ccccc2Cl)CC(=O)N1 (stereo not given) | ? | i | i | -9% | -10% | -33%
COc1cc(C)c(/C=C/C(C)=C/C=C/C(C)=C/C(=O)O)c(C)c1C | . | . | . | 79µM* | . | .
